Among the data in ChEMBL document CHEMBL1157539, “Thousands of chemical starting points for antimalarial lead identification” (Nature, 2010) are Inhibition values, retold here.

Each structure is given as a SMILES string.

In the experiment the test system is Plasmodium falciparum. The experiment in a line: GSK_TCMDC: Inhibition of Plasmodium falciparum 3D7 in whole red blood cells, using parasite LDH activity as an index of growth. Test compounds present at 2uM. It counts as functional.
With `CCOC(=O)CNC(=O)N1CCN(C(=O)NCC(=O)OCC)CC1`, the Inhibition (usually how much of the control response was suppressed) worked out at 93%. With `Cc1[nH]c(C)c(C(F)(F)F)c(=O)c1-c1ccc(Oc2ccc(OC(F)(F)F)cc2)cc1` the figure was 97%; with `COc1cccc(Nc2nc(NCCO)c3ccccc3n2)c1.Cl`, 99%. With `COc1ccc(Cn2c(Nc3cccc(C(F)(F)F)c3)nc3cc(C(=O)NCCCN(C)C)ccc32)cc1Cl` the figure was 90%; with `O=C(N[C@@H](CC1CCCCC1)C(=O)NC1CCCc2ccccc21)c1ccc(O)c(-c2cccc(C(F)(F)F)c2)c1` (stereo not given in full), 100%. With `CN(C)CCOc1cc(NC(=O)Nc2ccc(-c3ccccc3)cc2Cl)ccc1I` the figure was 100%; with `OC(CNc1ccnc(Nc2ccccc2)n1)c1ccc(C(F)(F)F)cc1` (stereo not given), 100%. As for `O=C(Nc1ccc(Cn2ncc(N3CCCNCC3)c(Cl)c2=O)cc1)Nc1ccc(SC(F)(F)F)cc1.O=C(O)C(F)(F)F`, the Inhibition came to 93%. With `COc1cccc(-c2cc(C(F)(F)F)n3ncc(C(=O)Nc4cc(Cl)ccc4O)c3n2)c1` the figure was 99%. With `Cl.Oc1ccc(-c2ccccc2)cc1CNC1CCCCC1` the figure was 95%; with `Cc1[nH]n(-c2cccc(C(F)(F)F)c2)c(=O)c1-c1ccc(Cl)cc1`, 98%. With `NC1CCCN(Cc2ccc(-c3cccc(-c4nc5ccccc5[nH]4)c3)cc2)C1.O=C(O)C(F)(F)F` (stereo not given) the figure was 95%; with `CCOC(=O)c1ccc(NC(=O)Nc2ccc(-c3ccc(-c4nc5cccc(C)c5[nH]4)s3)cc2)cc1`, 100%. Turning to `COc1ccc2cc(CNCCCCCCNCc3ccc4cc(OC)ccc4c3)ccc2c1.CS(=O)(=O)O`, the Inhibition came to 100%. With `CCOC(=O)c1cc(C(=O)NCCCCN2CCC(c3ccc(CC)cc3OCC)CC2)ccc1-c1ccc(C(F)(F)F)cc1` the figure was 99%.

`CN1CCCC1CCNc1ncc2c(-c3ccc(NC(=O)Nc4cc(C(F)(F)F)ccc4F)c(F)c3)nn(C)c2n1.O=C(O)C(F)(F)F` (stereo not given) returned an Inhibition of 99%. With `COc1cc2c(cc1OC)CN(CCc1ccc(NC(=O)c3cc4cc(Cl)ccc4[nH]3)cc1)CC2` the figure was 90%; with `c1ccc(Oc2ccc(Nc3ccnc4cc(-c5cccc(CN6CCOCC6)c5)ccc34)cc2)cc1`, 100%; with `COc1ccc(COc2c(OC)cc(Cc3cnc(N)nc3N)cc2OC)cc1`, 90%.

In the case of `O=C(O)C(F)(F)F.c1cc(CNCC2CCCO2)cc(-c2cccc(-c3nc4ccccc4[nH]3)c2)c1` (stereo not given), the Inhibition was 100%.

The compound `Cc1ccc(-c2cc(C(=O)Nc3ccc(S(=O)(=O)N4CCCCC4)cc3)[nH]n2)c(O)c1` displayed an Inhibition of 97%. In turn, `NCc1ccc(CNCc2ccc(-c3ccc(-c4nc5cc(F)ccc5[nH]4)cc3)cc2)cc1.O=C(O)C(F)(F)F` came in with an Inhibition of 100%.

`Cl.O=c1cc(NCCCNCc2cc3ccccc3s2)[nH]c2ccccc12` registered an Inhibition of 89%. `CCc1n[nH]c(C(=O)Nc2cccc(N3CCCC3)c2)c1C` had an Inhibition of 81%. With `O=C(/C=C/c1ccc(Cl)c(Cl)c1)NCCCCCCN1CCCN(C(=O)Nc2cc(Cl)cc(Cl)c2)CC1` the figure was 98%; with `C=CCC1OC(=O)c2cc(OC)cc(OC)c21` (stereo not given), 95%. With `COc1cc2nc(N3CCC(CNC(=O)c4ccc(-c5ccc(C(F)(F)F)cc5)cc4)CC3)nc(N)c2cc1OC` the figure was 100%. With `CN(C)Cc1cccc(-c2cnc(N)c(-c3nc4cc(S(C)(=O)=O)ccc4[nH]3)c2)c1.O=C(O)C(F)(F)F` the figure was 100%; with `COc1ccc(CNCc2ccccc2)cc1-c1ccc(OC)c(S(=O)(=O)NCCN2CCCC2)c1.O=C(O)C(F)(F)F`, 100%. For the compound `CCOc1c(CCNCCCCNCCc2ccc3ccccc3c2OCC)ccc2ccccc12.CS(=O)(=O)O`, the Inhibition came out at 94%.

Compound `NCc1ccc(-c2ccccc2CNC2CCN(Cc3ccccc3)CC2)cc1.O=C(O)C(F)(F)F` returned an Inhibition of 94%. With `O=C(Nc1ccc(Cl)cc1F)N[C@H]1CCN(CCCCCNC(=O)C2CC2c2ccc(Cl)c(Cl)c2)C1` (stereo not given in full) the figure was 87%; with `O=C(Nc1ccc(C(F)(F)F)cc1)c1cccc(S(=O)(=O)NC2CCN(CC3CCCCC3)CC2)c1.O=C(O)C(F)(F)F`, 99%; with `CC(=O)Nc1ccc(C(=O)Nc2ccc(-c3cccc(-c4nc5ccccc5[nH]4)c3)cc2)cn1`, 99%.

`CN(C)CCOc1ccc(/C(=C(/CCCn2ccnc2)c2ccccc2)c2ccc(O)cc2)cc1` returned an Inhibition of 100%. With `CC(C)(C)N1CCC(N(Cc2ccc(-c3ccc(C(F)(F)F)cc3)cc2)C(=O)Cn2c(CCc3cccc(F)c3F)cc(=O)c3cccnc32)CC1.O=C(O)C(O)C(O)C(=O)O` the figure was 100%; with `Br.CC(C)c1ccc(OCCCON2C(=N)N=C(N)NC2(C)C)cc1`, 93%.

`Nc1nc(N)c2c(ccc3c2ccn3Cc2ccc(-c3ccccc3)cc2)n1` had an Inhibition of 98%. With `Nc1ncnc2nc(-c3ccc(F)cc3)cc(-c3ccc(NC(=O)c4ccccc4)cc3)c12` the figure was 100%; with `COc1ccc2c(=O)c(I)c(C)[nH]c2c1`, 96%.
